Assay outcomes deposited in PubChem by The Scripps Research Institute Molecular Screening Center.
Sampled rows, rich in hits. Any-hit rate of the full collection: about 4.1%.
DAX1 inh-1: inhibitors of DAX1 repression of SF-1 activated StAR promoter; HEK293T StAR-luciferase reporter, SF-1/DAX-1 repression relief; inhibition, % at 6.8 µM; 370,000 tested, 1.1% active;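 active means inhibition above the mean over all tested compounds plus 3 SD, cut at about 3.6% in these data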;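 further: 0% = DAX-1 cells with DMSO and 100% = cells lacking DAX-1 with DMSO; higher inhibition means more luminescence from relief of DAX-1 repression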
DAX1 inh-2: inhibits human nuclear receptor DAX1; HEK293 Gal4-DAX1 luciferase reporter, luminescence; inhibition, % at 6.75 µM; 340,000 tested, 0.99% active; AID 504766;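 active means inhibition above the mean over all tested compounds plus 3 SD, cut at about 4.2% in these data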;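 further: 0% = DAX1-transfected cells with DMSO and 100% = empty-vector control cells with DMSO; inhibition shows as a rise in luminescence from relieved DAX1 repression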
hcDAF12 agonist: activators of H. contortus DAF-12 nuclear receptor; 370,000 tested, 1.4% active; HEK293 hcDAF-12 lit1-tk-luc reporter, luminescence; 0% DMSO, 100% Δ7-dafachronic acid; activation, % at 6.8 µM;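 active means activation above the mean of all tested compounds plus 3 SD, cut at about 5.5% in these data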;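 further: 100% = response to 3 µM Δ7-dafachronic acid high control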
hgDAF12 agonist: activates the H. glycines DAF-12 receptor ligand-binding domain; HEK293 GAL4-hgDAF12 UAS-luciferase reporter, agonist luminescence; normalized to butyrate control; activation, % at 6.8 µM; 370,000 tested, 1.8% active; AID 687014;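 active means activation above a cutoff set at the mean of all screened compounds plus 3 SD, cut at about 10% in these data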;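 further: 0% = DMSO wells and 100% = sodium butyrate wells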
ssDAF-12 act: S. stercoralis DAF-12 activation, primary screen; HEK293 ssDAF-12/GRIP1 lit1-tk-luc reporter, luminescence; % of 3 µM dafachronic acid response; 370,000 tested, 1% active; activation, % at 6.8 µM;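 active means activation above the mean over all tested compounds plus 3 SD, cut at about 0.9% in these data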;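 further: 0% = DMSO-only wells and 100% = 3 µM delta7-dafachronic acid wells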
LXRb hcDAF ctr: activates human LXR-beta, counter-screen for hcDAF-12 agonists; shares compounds with hcDAF12 agonist; HEK293 Gal4-LXR tk-luc reporter, luminescence, 24 h; normalized: DMSO 0%, positive control 100%; activation, % at 6.8 µM; 3,400 tested, under 10 active;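 active means mean percent activation of the reporter above a cutoff set as the average over tested compounds plus their standard deviation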
Target sequence (P55055 whole entry, looked up, the tested form may be a part): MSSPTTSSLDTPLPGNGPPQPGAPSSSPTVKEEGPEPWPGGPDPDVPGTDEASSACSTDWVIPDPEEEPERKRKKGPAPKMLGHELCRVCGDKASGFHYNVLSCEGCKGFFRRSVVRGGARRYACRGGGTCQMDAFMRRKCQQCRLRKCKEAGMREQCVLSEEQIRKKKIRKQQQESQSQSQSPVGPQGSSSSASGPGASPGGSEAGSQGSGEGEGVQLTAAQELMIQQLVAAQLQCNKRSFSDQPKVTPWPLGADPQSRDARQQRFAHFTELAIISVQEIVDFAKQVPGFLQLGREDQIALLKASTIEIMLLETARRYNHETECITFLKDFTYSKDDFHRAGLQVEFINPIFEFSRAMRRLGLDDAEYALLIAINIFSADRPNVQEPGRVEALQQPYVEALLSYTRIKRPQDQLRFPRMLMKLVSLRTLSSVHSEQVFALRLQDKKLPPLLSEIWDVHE
hcDAF12 ag: confirmation of H. contortus DAF-12 agonists; HEK293 hcDAF-12 lit1-tk-luc reporter, luminescence; % of Δ7-dafachronic acid response; 3,400 tested, 61% active; AID 743032; activation, % at 6.8 µM; shares compounds with hcDAF12 agonist;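 active means mean activation across triplicate tests above the threshold derived from the earlier primary screen, cut at about 5.5% in these data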;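 further: 0% = DMSO only wells and 100% = 3 µM Δ7-dafachronic acid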
hgDAF12 ag: hgDAF-12 agonism, confirmation assay; shares compounds with hgDAF12 agonist; HEK293 GAL4-hgDAF12 luciferase reporter, agonist mode; percent of butyrate response; activation, % at 6.8 µM; 3,300 tested, 80% active; AID 743050;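 active means mean activation over triplicate wells above the hit cutoff derived from the earlier primary screen, cut at about 11% in these data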;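 further: 0% = DMSO low control and 100% = 2 mM sodium butyrate high control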
LXRb DAF12 ctr: counter-screen for DAF-12 agonists: agonists of human LXR-beta; shares compounds with hgDAF12 agonist; AID 743051; HEK293 Gal4-LXR luciferase reporter, 24 h; 3,300 tested, under 10 active; activation, % at 6.8 µM;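 active means mean activation of the triplicate above a set limit carried over from the primary screen, none filed active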
Active calls of the source: *.

`O=C(NCC1CCN(C(=O)C(=O)c2cc3ccccc3o2)CC1)c1ccncc1` gave DAX1 inh-1 0.4, hcDAF12 agonist -1.7, hgDAF12 agonist 2.3 and ssDAF-12 act -0.3.
For Cc1cccc(Nc2n[nH]c(C)c2[N+](=O)[O-])c1 the results were DAX1 inh-1 3.7*, DAX1 inh-2 2.3, hcDAF12 agonist 6.8*, hgDAF12 agonist 14.4*, ssDAF-12 act -0.2, LXRb hcDAF ctr 1.1, hcDAF12 ag 5.8*, hgDAF12 ag 13.7* and LXRb DAF12 ctr 0.7.
O=C(NC1=NCCS1)c1ccc(Cl)c(Cl)c1 was read as DAX1 inh-1 3.2, DAX1 inh-2 5.4*, hcDAF12 agonist 9.2*, hgDAF12 agonist 20.5*, ssDAF-12 act 0.6, LXRb hcDAF ctr 1.4, hcDAF12 ag 7.5*, hgDAF12 ag 18.2* and LXRb DAF12 ctr 1.1.
COc1cc(NC(=O)C2CCCN(S(=O)(=O)c3ccccc3[N+](=O)[O-])C2)cc(OC)c1 (centres undefined) was read as DAX1 inh-1 -1.1, hcDAF12 agonist -2.7, hgDAF12 agonist -4.3 and ssDAF-12 act -1.5.
COc1ccc(NC(C)=O)cc1S(=O)(=O)Nc1ccccc1C(=O)N1CCCC1 was read as DAX1 inh-1 0.6, DAX1 inh-2 0.6, hcDAF12 agonist 0.8, hgDAF12 agonist 1.6 and ssDAF-12 act -1.3.
Screening CC(C)COc1ccc(-c2cc(C(=O)NN)[nH]n2)cc1 returned DAX1 inh-1 4.0*, DAX1 inh-2 0.0, hcDAF12 agonist 12.9*, hgDAF12 agonist 20.2*, ssDAF-12 act 2.2*, LXRb hcDAF ctr 0.1, hcDAF12 ag 3.1, hgDAF12 ag 5.5 and LXRb DAF12 ctr 0.2.
C(=C\n1nnc2ccccc21)/c1ccccn1 was read as DAX1 inh-1 2.5, DAX1 inh-2 1.3, hcDAF12 agonist 8.4*, hgDAF12 agonist 18.5*, ssDAF-12 act 1.2*, LXRb hcDAF ctr 2.0, hcDAF12 ag 7.5*, hgDAF12 ag 24.4* and LXRb DAF12 ctr 0.9.
Screening CCc1ccc2oc(-c3cccc(N)c3)nc2c1 returned DAX1 inh-1 4.3*, DAX1 inh-2 -0.8, hcDAF12 agonist 16.4*, hgDAF12 agonist 16.3*, ssDAF-12 act 3.3*, LXRb hcDAF ctr 1.8, hcDAF12 ag 14.3*, hgDAF12 ag 24.0* and LXRb DAF12 ctr 1.1.
For Cc1csc2ncc(C(=O)NCCC(c3ccccc3)c3ccccc3)c(=O)n12 the results were DAX1 inh-1 0.1, DAX1 inh-2 -0.2, hcDAF12 agonist -1.5, hgDAF12 agonist -1.6 and ssDAF-12 act -1.4.
For CC(=O)Nc1cccc(-c2csc(Nc3ccc(C)cn3)n2)c1 the results were DAX1 inh-1 5.5*, DAX1 inh-2 -0.1, hcDAF12 agonist 12.8*, hgDAF12 agonist 17.4*, ssDAF-12 act 0.6, LXRb hcDAF ctr 2.1, hcDAF12 ag 8.3*, hgDAF12 ag 20.6* and LXRb DAF12 ctr 1.2.
O=C(COc1ccccc1[N+](=O)[O-])Nc1cccnc1 was read as DAX1 inh-1 1.0, DAX1 inh-2 0.8, hcDAF12 agonist -1.2, hgDAF12 agonist 7.0 and ssDAF-12 act -1.4.
Screening CCc1nnc(NC(=O)CSc2ccc(-c3nc4ccc(C)cc4[nH]3)cn2)s1 returned DAX1 inh-1 4.4*, DAX1 inh-2 2.9, hcDAF12 agonist 7.3*, hgDAF12 agonist 16.9*, ssDAF-12 act 0.2, LXRb hcDAF ctr 1.5, hcDAF12 ag 7.8*, hgDAF12 ag 17.7* and LXRb DAF12 ctr 0.8.
Screening COC(=O)C(Cc1c[nH]c2ccccc12)NC(=O)c1cncc(Br)c1 (centres undefined) returned DAX1 inh-1 -0.4, DAX1 inh-2 1.0, hcDAF12 agonist 5.2, hgDAF12 agonist 0.8 and ssDAF-12 act 0.0.
Cc1[nH]nc(Nc2ccccc2)c1[N+](=O)[O-] was read as DAX1 inh-1 0.1, DAX1 inh-2 1.1, hcDAF12 agonist -1.2, hgDAF12 agonist 3.9 and ssDAF-12 act -1.3.
